Screens deposited in PubChem BioAssay by National Center for Advancing Translational Sciences (NCATS).
ASM inhibitor – inhibitors of human secretory acid sphingomyelinase | P17405 | placental ASM, HMU-PC fluorogenic substrate, 60 min | Potency, µM (top dose mostly 57.5 µM), inactives show at the top dose activity change, negative = inhibition, actives largely listed as inhibitors | actives 0.006% (n = 340,000); also: potency is read from the fitted curve at half-maximal effect
Target sequence (P17405 47-631 limits assumed): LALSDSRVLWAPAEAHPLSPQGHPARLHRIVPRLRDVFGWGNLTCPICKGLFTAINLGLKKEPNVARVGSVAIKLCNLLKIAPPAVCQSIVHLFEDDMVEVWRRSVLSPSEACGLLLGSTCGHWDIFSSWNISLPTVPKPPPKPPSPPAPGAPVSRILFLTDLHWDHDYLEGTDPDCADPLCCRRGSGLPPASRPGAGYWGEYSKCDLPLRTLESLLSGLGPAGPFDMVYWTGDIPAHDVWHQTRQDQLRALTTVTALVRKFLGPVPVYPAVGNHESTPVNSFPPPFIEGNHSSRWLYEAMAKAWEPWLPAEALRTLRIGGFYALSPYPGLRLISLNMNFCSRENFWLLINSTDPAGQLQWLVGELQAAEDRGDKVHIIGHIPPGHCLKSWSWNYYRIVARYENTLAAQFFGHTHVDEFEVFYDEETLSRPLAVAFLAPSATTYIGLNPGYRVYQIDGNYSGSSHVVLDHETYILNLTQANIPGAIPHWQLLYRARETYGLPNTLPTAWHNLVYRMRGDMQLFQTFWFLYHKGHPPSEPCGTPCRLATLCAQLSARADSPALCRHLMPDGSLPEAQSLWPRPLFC
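Human placenta-derived ASM enzyme was preincubated with compound for 10 minutes at room temperature, then given fluorogenic substrate HMU-PC0 (9 uM final) for 60 minutes at 37 °C; a pH 10 stop preceded fluorescence reading at Ex 386/Em 447 nm.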
PINK1 modulator – modulators of PINK1 expression. Potency, µM (highest dose often 76.6 µM), inactives show at the top dose activation (PINK1 increase), most hits filed as activators. actives 0.2% (n = 410,000). PINK1 immunofluorescence, high-content cytometry, 24 h. AID 624263; active = well fitted activation curve with a large enough effect; inconclusive = small, poorly fitted or top-dose-only effect; cell line not stated here; also: potency is read from the fitted curve at half-maximal effect; % of control where 0% means no effect; nearly all actives have a fitted effect of over 65% in size
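Readout is PINK1 immunofluorescence, quantified alongside mitochondrial, cell and nuclear markers by laser-scanning microplate cytometry. Cells from a stable line were exposed to compound titrations (5 concentrations) for 24 hours, with CCCP controls.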
12-LOX inh – inhibitors of human 12S-lipoxygenase ALOX12; AID 1671190; Potency, µM (top dose mostly 108 µM), without a hit: at the top dose activity change, negative = inhibition, most hits filed as inhibitors; P18054; purified 12hLO, xylenol orange hydroperoxide absorbance; actives 1.1% (n = 580,000); also: potency is read from the fitted curve at half-maximal effect; % is scaled to controls: 0 for no effect and ±100 for the full control effect
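Purified human 12hLO at 150 nM in 25 mM Hepes, 0.01% Triton X-100, pH 7.0, preincubated 15 min at room temperature with compound. Reaction started with 40 uM arachidonic acid, 30 min at room temperature. Hydroperoxide measured by Fe-xylenol orange, 573/405 nm absorbance ratio.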
p53 reactivator – re-activators of mutant p53; actives 0.063% (n = 320,000); Potency, µM (top dose mostly 92.2 µM), without a hit: at the top dose activity change, positive = activation, actives largely listed as activators; AID 504706; H1299 p53-A138V BP100-luciferase reporter, luminescence, 24 h; also: potency is read from the fitted curve at half-maximal effect; % of control where 0% means no effect; nearly all actives have a fitted effect of over 45% in size
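H1299 (p53-null), stable ts p53-A138V + BP100-Luc; 1000 cells/well, Opti-MEM/10% FBS; cpd 4 pt, 1:5; 24 h, 37 deg C, 5% CO2; detection reagent 10 min RT; luminescence.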
CCT chaperon mod – changes cytosolic chaperonin activity. purified chaperonin ATPase assay, HTRF ADP detection, 30 min. activity change, % (concentration not given with the values), hits read low. actives 0.3% (n = 360,000); in the data active = activity change below about -30%; also: % is scaled to controls: 0 for no effect and ±100 for the full control effect
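Nucleotide hydrolysis assay: TRiC at 20–40 nM final (set by batch activity) with 10 uM ATP, 30 min at 37 °C, in presence of 76 uM compound. Detection by competitive ADP HTRF, 30 min ambient.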
Mm-Cpn inhibitor – M. maripaludis TRiC chaperonin inhibition | purified Mm-Cpn ATPase, ADP Transcreener TR-FRET | Potency, µM (doses to about 76.9 µM), inactives show at the highest dose activity, negative = inhibition, most hits filed as inhibitors | actives 0.031% (n = 330,000); also: potency is read from the fitted curve at half-maximal effect; % is scaled to controls: 0 for no effect and ±100 for the full control effect; nearly all actives have a fitted effect of over 80% in size
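ATPase turnover read by TR-FRET ADP competition (Eu cryptate antibody/ADP-d2, 665/590 nm): 10uM ATP final, 25nM Mm-CPN final, 30 min 37degC after 10-min compound preincubation, pH 7.4 Tris/KCl/MgCl2/DTT buffer.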
* hit, by the source's call; [ ] = remark or other dose. This is a sample that favours compounds with a hit; in the whole collection about 1.4% have one here. Unless noted, calls follow the shape of the dose curve; as a rule, active = well fitted curve in the direction sought with a large enough effect; inconclusive = small, poorly fitted or top-dose-only effect, or another doubt; inactive = no such curve, though single readings can be large; an effect the other way counts as inactive or inconclusive.

Screening Nc1c(C(=O)Nc2ccc(C(=O)O)cc2)sc2nc3c(cc12)CCCC3 returned PINK1 modulator 1% and 12-LOX inh 18µM*.
`O=C(CSc1cccc2cccnc12)Nc1cc(C(=O)O)cc(C(=O)O)c1` gave ASM inhibitor 4%, PINK1 modulator 1%, 12-LOX inh 25µM*, p53 reactivator -6%, CCT chaperon mod -2 and Mm-Cpn inhibitor -10%.
Screening N=C1/C(=C\c2ccc(-c3ccc(C(=O)O)cc3)o2)C(=O)N=C2SC=C(c3ccccc3)N12 returned ASM inhibitor -3%, PINK1 modulator 0%, 12-LOX inh inconclusive, p53 reactivator 1%, CCT chaperon mod 2 and Mm-Cpn inhibitor 1%.
`CC(=O)Nc1ccc2sn(-c3ccccc3)c(=O)c2c1` gave PINK1 modulator 0%, 12-LOX inh 1.1µM* and CCT chaperon mod -5.
CNC(=O)NC(=O)COC(=O)c1cc(-c2ccco2)nc2ccccc12 was read as 12-LOX inh 16µM*.
Screening COc1ccc(-c2csc(NC(=O)c3ccccc3NS(=O)(=O)c3ccc(C)cc3)n2)cc1 returned ASM inhibitor 24%, PINK1 modulator 14µM*, 12-LOX inh inconclusive, CCT chaperon mod 1 and Mm-Cpn inhibitor -21%.
Screening Clc1cccc(Cc2c(-c3ccco3)nc3ccc(Br)cn23)c1 returned PINK1 modulator 0%, 12-LOX inh 11µM* and CCT chaperon mod 1.
`COc1ccc(-c2csc(NC(=O)CS(=O)(=O)c3ccccc3)n2)cc1OC` gave PINK1 modulator 3%, 12-LOX inh -2% and CCT chaperon mod -31*.
Screening O=C(Nc1cccc(F)c1)c1ccc(Cn2ccn3nc4c(c3c2=O)CCCC4)cc1 returned 12-LOX inh 5%.
For O=[N+]([O-])c1cc(Br)c(O)c(/C=N/Nc2nnnn2-c2cccc3ccccc23)c1 the results were ASM inhibitor 31%, PINK1 modulator -4%[38.3 µM], 12-LOX inh 11µM*, p53 reactivator -3%, CCT chaperon mod -2 and Mm-Cpn inhibitor 3%.
For O=C(CN1CCN(C(=O)c2ccccc2-c2ncc(-c3ccccc3)o2)CC1)N1CCCCC1 the results were 12-LOX inh 35%.
CCc1ccc(S(=O)(=O)N2CCN(c3ccc(NCc4ccccc4)nn3)CC2)cc1 was read as 12-LOX inh -18%.
Screening C=CCN(Cc1ccccc1F)C(=O)c1nn(CC)c(=O)c2ccccc12 returned 12-LOX inh 17%.
`O=S(=O)(c1cccc(-c2nc3ccccc3s2)c1)N1CCCCCC1` gave 12-LOX inh -27%.
Screening O=C(Cc1cccc(F)c1)N1CCC2(CC1)NC(=O)N(c1cccc(F)c1)N2 returned 12-LOX inh 6.3µM*.
`Cc1ccccc1NC(=O)CSc1nccn2nc(-c3cccc4ccccc34)cc12` gave 12-LOX inh 4%.
COc1ccc(-n2sc3ccc(F)cc3c2=O)cc1 was read as ASM inhibitor -1%, PINK1 modulator 3%, 12-LOX inh 1.1µM*, CCT chaperon mod -1 and Mm-Cpn inhibitor -7%.
For Cc1ccc(Cl)cc1N1CCN(C(=O)c2ccc(Cn3cncn3)cc2)CC1 the results were 12-LOX inh 5%.
For Cc1cc(=O)c(C(=O)N2CCN(S(=O)(=O)c3ccc4c(c3)CCC4)CC2)nn1-c1ccccc1F the results were 12-LOX inh 15%.
`COc1ccc(-n2c(=O)c(-c3cn(C)c4ccccc34)nc3cnc(N4CCNCC4)nc32)cc1` gave PINK1 modulator 7% and 12-LOX inh inconclusive.
CN(Cc1cccc(Cl)c1Cl)C(=O)c1ccccc1NS(C)(=O)=O was read as 12-LOX inh -57%.
`COc1ccc(OCc2cc(C(=O)NCCN3CCCC(O)C3)no2)c(Cl)c1` (configuration not stated) gave ASM inhibitor 1%, PINK1 modulator -1%, 12-LOX inh 323%, p53 reactivator 16%, CCT chaperon mod 0 and Mm-Cpn inhibitor -3%.
CCCc1noc(CN2CCC(c3nc4ccccc4s3)CC2)n1 was read as 12-LOX inh -3%.
Screening S=C(NCCCCc1ccccc1)Nc1cccc(Cl)c1Cl returned 12-LOX inh 25µM*.
Screening COc1ccc(-n2nc(C3CCN(C(=O)c4cccc(OC)c4)CC3)[nH]c2=O)cc1 returned 12-LOX inh 1%.
`COc1ccc2c(c1)c1nc3ccccc3nc1n2CCn1c(=O)oc2ccccc21` gave ASM inhibitor 0%, PINK1 modulator 4µM*, 12-LOX inh -1%, p53 reactivator -5%, CCT chaperon mod 0 and Mm-Cpn inhibitor -1%.
Cc1ccccc1OCCCn1c(CO)nc2ccccc21 was read as ASM inhibitor 1%, PINK1 modulator -1%, 12-LOX inh 7%, p53 reactivator 10%, CCT chaperon mod -3 and Mm-Cpn inhibitor 0%.
`Cc1ccc(-n2nc3c(=O)n(CC(=O)NCCC4=CCCCC4)nc(C)c3c2C)cc1` gave ASM inhibitor 9%, PINK1 modulator 2%, 12-LOX inh 7%, p53 reactivator 2%, CCT chaperon mod -78* and Mm-Cpn inhibitor 1%.
For Cn1cccc1CN1CCC[C@]2(N[C@H](c3ccccc3)[C@@H]3C(=O)N(Cc4ccccc4)C(=O)[C@@H]32)C1=O the results were PINK1 modulator 1%, 12-LOX inh 10µM* and CCT chaperon mod -5.
For O=C(Cc1ccc(Cl)cc1)N1CCC2(CC1)NC(=O)N(c1cccc(F)c1)N2 the results were 12-LOX inh 3.2µM*.
